FBW7 act: human FBW7 E3 ligase activation, primary screen. AlphaScreen FBW7–phospho-cyclin E peptide binding, activator screen. actives 0.13% (n = 650,000). normalized activity (activation), % at 26.1 µM. Q969H0; in the data active = normalized activity above about 1.9%;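 also: purified mutant Fbw7 with reduced substrate affinity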
Target sequence (Q969H0 whole entry, looked up): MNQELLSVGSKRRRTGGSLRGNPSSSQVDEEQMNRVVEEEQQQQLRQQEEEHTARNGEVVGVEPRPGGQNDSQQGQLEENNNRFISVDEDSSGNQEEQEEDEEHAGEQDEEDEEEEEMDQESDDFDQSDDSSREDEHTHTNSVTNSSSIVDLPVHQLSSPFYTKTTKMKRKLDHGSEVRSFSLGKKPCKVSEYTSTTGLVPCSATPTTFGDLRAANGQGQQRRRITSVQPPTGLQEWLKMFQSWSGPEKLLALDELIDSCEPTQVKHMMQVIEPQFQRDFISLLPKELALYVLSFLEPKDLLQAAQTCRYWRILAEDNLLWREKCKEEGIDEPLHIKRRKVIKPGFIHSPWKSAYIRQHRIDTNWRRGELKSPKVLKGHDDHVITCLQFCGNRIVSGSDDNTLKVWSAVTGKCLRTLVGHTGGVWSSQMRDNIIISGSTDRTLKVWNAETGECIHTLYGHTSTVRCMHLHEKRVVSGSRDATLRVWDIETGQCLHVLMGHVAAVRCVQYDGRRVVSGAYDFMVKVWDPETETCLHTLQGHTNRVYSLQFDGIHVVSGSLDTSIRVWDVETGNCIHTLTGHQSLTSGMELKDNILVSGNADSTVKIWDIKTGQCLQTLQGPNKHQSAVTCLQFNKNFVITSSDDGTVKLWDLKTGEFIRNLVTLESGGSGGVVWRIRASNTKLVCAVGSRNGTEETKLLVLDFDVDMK
TEAD-YAP inh: TEAD-YAP interaction inhibition; HEK-TIYL cells, TEAD-Gal4/YAP UAS-luciferase luminescence; actives 1.4% (n = 640,000); inhibition, % at 9.12 µM; in the data active = inhibition above about 32%;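 also: 0% = median of test compound wells and 100% = reference inhibitor wells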
GPR151 ag: activates the human receptor GPR151; Q8TDV0; PathHunter beta-arrestin GPR151 cells, luminescence; activation, % at 11.2 µM; actives 1% (n = 650,000); AID 1508602; in the data active = activation above about 4.9%;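 also: 0% = median of compound wells and 100% = cells with positive control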
MITF primary: human MITF inhibition, primary screen. AlphaScreen MITF homodimerization, bead proximity signal. inhibition, % at 2.6 µM. actives 0.91% (n = 650,000). AID 1259374; in the data active = inhibition above about 50%;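 also: 0% = vehicle wells with protein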
GPR151 conf act: human GPR151 activation, confirmation screen. activation, % at 11.2 µM. shares compounds with GPR151 ag. GPR151 PathHunter beta-arrestin cells, luminescence, 90 min; % of EA-reagent control over plate median. 6,700 tested, under 10 active. AID 1508609;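 active = mean percent activation across replicates above the confirmation screen cutoff of 4.91%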
GPR119 ag: counter-screen for GPR151 activators: effect on human GPR119; shares compounds with GPR151 ag; GPR119 PathHunter beta-arrestin cells, luminescence, 90 min; 0 = compound-well median, 100 = enzyme-acceptor control; activation, % at 11.2 µM; actives 0.3% (n = 6,700);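 active = mean percent activation in the counterscreen above 29.09%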;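 also: counterscreen on off-target GPR119 to flag nonselective hits from the GPR151 activator screen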
An asterisk follows results filed as active; · = no result given; ! = not confirmed by another sample. A selection: hits, their analogues and other compounds. The true share with any hit is near 3.4%.

SMILES	FBW7 act	TEAD-YAP inh	GPR151 ag	MITF primary	GPR151 conf act	GPR119 ag
c1ccc(CCCNc2ncc(-c3cccc4ncccc34)n3ccnc23)cc1	-1	-22	0	6	·	·
COc1ccc(S(=O)(=O)Nc2ccc(I)cc2)cc1C	0	4	6.8*	2	0	-8
Cc1ccc(C)n1-c1ccc(-c2ccnc(-c3ccncc3)n2)cc1	0	4	5.4*	6	0	0
COc1ccc(/C(O)=C2/C(=O)C(=O)N(CCCO)C2c2cccc(Cl)c2)cc1F (centres undefined)	0	4	6.8*	1	1	12
O=C(Nc1ccc2c(c1)OCO2)c1ccnc(NCCN2CCOCC2)c1	0	-18	7.1*	7	0	-7
O=C(CCl)NC(=O)c1ccc(OC(F)F)cc1	1	-8	-1	5	·	·
C=CCn1c(N)c(C(=O)NCCc2ccc(OC)c(OC)c2)c2nc3ccccc3nc21	1	7	14*	1	0	-2
CCCSc1nnc2n(/N=C/c3ccco3)cnn12	0	-19	-1	-8	·	·
O=C(NCCCN1CCCCCC1)C(c1ccccc1)C1CCCCC1 (centres undefined)	0	·	5.3*	-9	0	1
CCCN1C(=O)C[n+]2ccccc2C1C(=O)Nc1ccccc1C (centres undefined)	1	2	12*	2	1	2
CN1CCC(=C2c3ccccc3Sc3ccccc32)CC1	0	6	2	-4	·	·
COc1cc(C=Nc2ccc(F)cc2)ccc1OC(C)=O	0	-4	1	4	·	·
COc1cccc(C2CC(=O)N3C(=C2C#N)SCC3(O)c2ccc(F)cc2)c1 (centres undefined)	0	-11	0	1	·	·
CCc1nc2ccccc2c(NC(=O)CN2CCC(C)CC2)c1C	0	-2	5.3*	44	0	-3
COc1cccc(-n2nnc3c(N4CCN(S(=O)(=O)c5cc(F)ccc5F)CC4)ncnc32)c1	0	2	6.0*	-5	-1	-4
CCc1c(C)nc2cc(-c3cccs3)nn2c1N1CCC(O)CC1	0	1	6.2*	17	2	9
CCOc1ccc(Nc2n[nH]c(=S)n2-c2ccc(OCC)cc2)cc1	0	4	6.3*	0	1	5
CCCCNC(=O)CSc1nnc(NC(C)=O)s1	0	4	6.4*	-3	0	1
Cc1ccc(C(=O)N/C(=C\c2ccco2)C(=O)Nc2ccccc2)cc1C	0	-10	5.6*	0	0	-5
CC(=O)CC(C)C(=O)N1CCCC(c2nc(C)ncc2-c2cccc(C)c2)C1 (centres undefined)	0	-3	6.4*	0	1	-2
COc1ccc(C2/C(=C(/O)c3ccc(C)cc3)C(=O)C(=O)N2CCCC(=O)O)c(OC)c1 (centres undefined)	0	8	7.8*	-9	1	10
Cc1ccc(-n2nc3c(c2NC(=O)c2c(F)cccc2F)CS(=O)(=O)C3)cc1	1	3	-1	11	·	·
Cc1cccc(NC(=O)c2sc3nc(C)nc(N4CCOCC4)c3c2C)c1	0	-9	1	9	·	·
Cn1nnnc1SCc1nnc(-c2cccs2)o1	0	-21	7.6*	2	1	14
COc1ccc(C2CC(=O)C3=C(C2)NC(C)=C(C(=O)OC2CCCC2)C3c2ccccc2OC)cc1OC (centres undefined)	0	4	0	6	·	·
SMILES	FBW7 act	TEAD-YAP inh	GPR151 ag	MITF primary	GPR151 conf act	GPR119 ag
COc1cccc(N2C(=O)NC(=O)/C(=C/c3c(OC)cc(OC)cc3OC)C2=O)c1	0	3	4	4	·	·
O=Cc1cn(CC(=O)NCc2ccccc2)c2ccccc12	0	12	2	-5	·	·
Cc1ccccc1NC(=O)Nc1ccccc1C	0	-11	1	-10	·	·
CCCC(=O)Nc1nn2c(CC(C)C)nnc2s1	0	-5	7.1*	-2	1	1
CCOc1ccc(NC(=O)COc2c(C)cccc2C)cc1	0	31	0	-23	·	·
CCc1ccc(-c2nc(=S)[nH][nH]2)cc1	0	-21	7.6*	-1	1	6
COc1ccc(Nc2ccnc3c(-c4cccc(O)c4)cnn23)cn1	0	25	-2	13	·	·
NC(=NCCC[C@H](N)C(=O)O)NO	0	-3	5.5*	-5	0	-9
COc1ccccc1CNc1ccc(C(=O)Nc2ccc(C(C)C)cc2)cc1[N+](=O)[O-]	0	-8	0	-2	·	·
OC1CCN(Cc2ccc(Cl)cc2)CC1	0	1	0	28	·	·
COc1ccc(CN2CCN(CCCc3ccccc3)C(CCO)C2)c(OC)c1 (centres undefined)	0	6	5.0*	-17	1	5
Cc1cc(C(=O)CSc2nc3ccccc3[nH]2)c(C)n1C1CC1	0	-71	-1	7	·	·
COc1ccccc1N1CCN(S(=O)(=O)c2ccc(Br)cc2C)CC1	0	-7	8.5*	-17	0	-7
COc1ccc(C(=O)NCCS(=O)(=O)NCCCOC(C)C)cc1	0	-2	5.2*	3	-2	-15
c1ccc(-c2ncc(CN3CCOc4ccc(CN5CCOCC5)cc4C3)s2)cc1	0	-4	1	4	·	·
Cn1cc(CC(=O)NCCN2CCN(Cc3ccccc3)CC2)c2ccccc21	0	4	5.2*	-13	-1	-9
Cc1ccc(-n2c(C)cn3c4c(=O)n(Cc5ccccc5)c(=O)n(C)c4nc23)cc1	0	-2	1	8	·	·
CC(Sc1ncn(-c2ccccc2)n1)C(=O)Nc1ccccc1 (centres undefined)	0	-6	5.9*	0	-2	-5
O=C(O)C1C(C(=O)Nc2ccc(Cl)cc2)C2C=CC1C21CC1 (centres undefined)	1	-13	-1	18	·	·
COc1ccc(C[C@H](N)C(=O)N[C@@H]2[C@@H](CO)OC(n3cnc4c(N(C)C)ncnc43)[C@@H]2O)cc1 (some centres undefined)	0	100*	6.8*!	-4	2	0
Nc1ccc(Oc2ccc(Br)cc2)cc1	0	2	11*	11	1	-5
C=C1c2ccc(C)cc2NC(=O)N1CC	0	7	0	-17	·	·
Cc1ccc2oc(-c3cc(N)ccc3Cl)nc2c1	0	-46	-4	2	·	·
O=C(Nc1ccc([N+](=O)[O-])cc1Cl)c1cc(Br)ccc1O	0	-70	1	5	·	·
